# Results reported in publication PMC7862700, “An all-to-all approach to the identification of sequence-specific readers for epigenetic DNA modifications on cytosine”.
# Key:
# Assay in all cases: DAPPL (digital affinity profiling via proximity ligation, sequencing); 10 mM Tris-HCl pH 7.5, 50 mM NaCl, 1 mM DTT, 4% glycerol, room temperature, 30 min; GST-TFs on glutathione beads, 16-mer random dsDNA library, 0.1% formaldehyde crosslink after washing; high values mean tight binding
# Conditions in all cases: protein: recombinant; tags: N-terminal GST; dsDNA, one strand shown
# SPIC = biological target: T1, SPIC (Homo sapiens, UniProt Q8N5J4 1-248)
# T1 sequence: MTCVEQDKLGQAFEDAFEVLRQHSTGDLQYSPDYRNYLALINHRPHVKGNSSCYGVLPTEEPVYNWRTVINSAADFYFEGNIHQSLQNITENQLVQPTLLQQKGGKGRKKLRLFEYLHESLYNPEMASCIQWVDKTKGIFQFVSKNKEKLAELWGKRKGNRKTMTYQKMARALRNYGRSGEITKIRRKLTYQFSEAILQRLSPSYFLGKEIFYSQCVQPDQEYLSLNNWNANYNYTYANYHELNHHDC
# In short: (§1)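 Human transcription factors were made in yeast as GST fusions, captured on glutathione beads and barcoded with DNA. With a tag-only sample included, the pool was incubated with 200 nmole of a random double-stranded 16-mer DNA library in Tris/NaCl/DTT/glycerol buffer at room temperature for 30 min, then crosslinked with 0.1% formaldehyde after washing, ligated by proximity, amplified and sequenced. For binding signal, each hexamer's read frequency for a factor is divided by its frequency for the tag-only sample.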
# ETV2 = biological target: T2, ETV2 (Homo sapiens, UniProt O00321 1-342)
# T2 sequence: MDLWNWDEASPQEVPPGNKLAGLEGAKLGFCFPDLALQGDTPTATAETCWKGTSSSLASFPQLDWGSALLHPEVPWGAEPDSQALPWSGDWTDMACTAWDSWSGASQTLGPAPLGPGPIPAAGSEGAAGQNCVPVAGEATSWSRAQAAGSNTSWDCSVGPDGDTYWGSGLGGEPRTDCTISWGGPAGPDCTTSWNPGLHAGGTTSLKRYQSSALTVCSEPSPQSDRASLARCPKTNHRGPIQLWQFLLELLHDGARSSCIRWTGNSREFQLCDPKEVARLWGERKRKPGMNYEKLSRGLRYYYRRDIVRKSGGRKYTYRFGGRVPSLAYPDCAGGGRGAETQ
# In short: as §1
# ETV3 = biological target: T3, ETV3 (Homo sapiens, UniProt P41162-2 1-143)
# T3 sequence: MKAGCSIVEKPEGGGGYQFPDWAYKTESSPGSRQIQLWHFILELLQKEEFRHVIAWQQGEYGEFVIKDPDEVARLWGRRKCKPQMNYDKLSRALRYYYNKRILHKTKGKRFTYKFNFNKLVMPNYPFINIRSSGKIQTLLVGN
# In short: as §1
# EHF = biological target: T4, EHF (Homo sapiens, UniProt Q9NZC4 1-300)
# T4 sequence: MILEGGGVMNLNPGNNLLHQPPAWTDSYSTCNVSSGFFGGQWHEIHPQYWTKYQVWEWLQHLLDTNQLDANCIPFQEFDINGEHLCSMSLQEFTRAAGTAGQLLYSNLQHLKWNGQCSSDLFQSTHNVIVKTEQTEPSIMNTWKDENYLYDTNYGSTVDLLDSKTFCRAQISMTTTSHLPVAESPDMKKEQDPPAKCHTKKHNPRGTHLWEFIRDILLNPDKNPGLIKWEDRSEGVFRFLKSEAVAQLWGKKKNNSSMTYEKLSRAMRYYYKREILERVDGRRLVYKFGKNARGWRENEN
# In short: as §1
# SPIB = SPIB (Homo sapiens, UniProt Q01892 1-262)
# SPIB, sequence (Q01892 whole entry): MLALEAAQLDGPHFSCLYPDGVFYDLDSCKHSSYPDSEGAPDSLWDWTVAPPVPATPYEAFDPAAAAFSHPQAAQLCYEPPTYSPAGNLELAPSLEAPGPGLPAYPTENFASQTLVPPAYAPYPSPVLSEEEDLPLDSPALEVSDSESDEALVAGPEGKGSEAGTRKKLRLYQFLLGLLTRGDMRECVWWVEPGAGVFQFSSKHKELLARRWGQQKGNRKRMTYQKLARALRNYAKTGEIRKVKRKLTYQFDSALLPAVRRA
# In short: as §1
# ELK3 = biological target: T5, ELK3 (Homo sapiens, UniProt P41970 1-407)
# T5 sequence: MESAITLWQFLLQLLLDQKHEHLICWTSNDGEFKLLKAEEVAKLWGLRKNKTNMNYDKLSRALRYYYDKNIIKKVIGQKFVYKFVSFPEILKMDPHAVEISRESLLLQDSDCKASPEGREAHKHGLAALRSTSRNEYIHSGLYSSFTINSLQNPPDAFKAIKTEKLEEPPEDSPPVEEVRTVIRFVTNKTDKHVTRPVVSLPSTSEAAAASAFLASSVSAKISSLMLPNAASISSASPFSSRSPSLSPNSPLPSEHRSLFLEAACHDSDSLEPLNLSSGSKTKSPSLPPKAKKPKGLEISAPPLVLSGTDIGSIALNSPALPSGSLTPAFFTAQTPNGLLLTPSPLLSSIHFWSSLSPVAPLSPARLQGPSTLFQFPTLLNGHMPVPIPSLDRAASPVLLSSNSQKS
# In short: as §1
# ELK4 = biological target: T6, ELK4 (Homo sapiens, UniProt P28324-2 1-405)
# T6 sequence: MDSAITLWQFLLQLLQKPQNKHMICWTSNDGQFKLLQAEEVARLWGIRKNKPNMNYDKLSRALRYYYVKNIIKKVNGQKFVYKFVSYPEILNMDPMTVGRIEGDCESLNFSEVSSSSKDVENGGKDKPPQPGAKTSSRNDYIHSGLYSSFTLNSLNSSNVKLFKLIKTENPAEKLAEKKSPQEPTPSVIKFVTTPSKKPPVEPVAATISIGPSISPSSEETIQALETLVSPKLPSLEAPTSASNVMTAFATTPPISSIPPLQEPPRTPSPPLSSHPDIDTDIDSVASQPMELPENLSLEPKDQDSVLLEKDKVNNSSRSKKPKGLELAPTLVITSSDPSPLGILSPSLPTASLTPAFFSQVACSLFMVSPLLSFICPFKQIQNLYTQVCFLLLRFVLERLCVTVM
# In short: as §1
# ERG = biological target: T7, ERG (Homo sapiens, UniProt P11308 1-479)
# T7 sequence: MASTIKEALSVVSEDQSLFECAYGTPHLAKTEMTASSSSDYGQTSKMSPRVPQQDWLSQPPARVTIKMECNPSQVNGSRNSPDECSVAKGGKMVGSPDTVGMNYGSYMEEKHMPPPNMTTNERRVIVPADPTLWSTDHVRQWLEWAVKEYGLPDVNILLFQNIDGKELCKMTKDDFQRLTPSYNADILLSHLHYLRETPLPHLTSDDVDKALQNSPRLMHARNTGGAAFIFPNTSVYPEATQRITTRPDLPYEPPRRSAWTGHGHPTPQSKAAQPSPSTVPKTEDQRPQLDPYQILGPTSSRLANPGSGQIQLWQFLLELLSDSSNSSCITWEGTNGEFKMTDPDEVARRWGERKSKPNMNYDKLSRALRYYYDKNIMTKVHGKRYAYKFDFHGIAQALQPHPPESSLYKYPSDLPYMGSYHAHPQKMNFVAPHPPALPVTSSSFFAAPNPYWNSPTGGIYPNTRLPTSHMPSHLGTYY
# In short: as §1
# SPI1 = SPI1 (Homo sapiens, UniProt P17947 1-270)
# In short: as §1
# ELF3 = biological target: T8, ELF3 (Homo sapiens, UniProt P78545 1-371)
# T8 sequence: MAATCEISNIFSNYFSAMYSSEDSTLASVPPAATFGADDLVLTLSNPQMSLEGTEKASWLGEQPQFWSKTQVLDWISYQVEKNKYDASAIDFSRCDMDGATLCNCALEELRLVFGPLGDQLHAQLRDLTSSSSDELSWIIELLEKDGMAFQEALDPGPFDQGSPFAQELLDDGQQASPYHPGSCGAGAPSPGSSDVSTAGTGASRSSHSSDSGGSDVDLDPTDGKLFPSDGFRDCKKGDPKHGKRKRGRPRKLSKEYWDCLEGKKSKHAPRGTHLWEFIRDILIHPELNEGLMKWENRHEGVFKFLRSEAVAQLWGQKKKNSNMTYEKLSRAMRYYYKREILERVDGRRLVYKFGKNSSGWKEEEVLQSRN
# In short: as §1
# ETV7 = biological target: T9, ETV7 (Homo sapiens, UniProt Q9Y603 1-341)
# T9 sequence: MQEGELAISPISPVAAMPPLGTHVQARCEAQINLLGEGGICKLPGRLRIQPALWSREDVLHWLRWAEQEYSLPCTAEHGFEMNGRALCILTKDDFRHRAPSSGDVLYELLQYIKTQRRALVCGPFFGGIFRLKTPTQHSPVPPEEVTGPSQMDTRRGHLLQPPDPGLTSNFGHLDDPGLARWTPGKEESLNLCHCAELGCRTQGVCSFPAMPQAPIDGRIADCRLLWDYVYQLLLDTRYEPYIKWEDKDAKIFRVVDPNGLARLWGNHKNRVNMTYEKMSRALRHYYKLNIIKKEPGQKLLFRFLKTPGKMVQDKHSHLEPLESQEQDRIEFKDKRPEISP
# In short: as §1
# ELF5 = biological target: T10, ELF5 (Homo sapiens, UniProt Q9UKW6-2 1-255)
# T10 sequence: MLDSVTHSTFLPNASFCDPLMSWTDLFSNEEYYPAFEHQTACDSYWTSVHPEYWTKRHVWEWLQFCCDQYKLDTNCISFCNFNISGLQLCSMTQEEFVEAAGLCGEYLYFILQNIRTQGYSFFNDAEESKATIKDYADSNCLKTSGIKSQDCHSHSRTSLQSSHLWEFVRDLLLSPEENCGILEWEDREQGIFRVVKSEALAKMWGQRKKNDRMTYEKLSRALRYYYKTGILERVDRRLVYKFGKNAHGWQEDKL
# In short: as §1
# ETV6 = ETV6 (Homo sapiens, UniProt P41212 1-452)
# ETV6, sequence (P41212 whole entry): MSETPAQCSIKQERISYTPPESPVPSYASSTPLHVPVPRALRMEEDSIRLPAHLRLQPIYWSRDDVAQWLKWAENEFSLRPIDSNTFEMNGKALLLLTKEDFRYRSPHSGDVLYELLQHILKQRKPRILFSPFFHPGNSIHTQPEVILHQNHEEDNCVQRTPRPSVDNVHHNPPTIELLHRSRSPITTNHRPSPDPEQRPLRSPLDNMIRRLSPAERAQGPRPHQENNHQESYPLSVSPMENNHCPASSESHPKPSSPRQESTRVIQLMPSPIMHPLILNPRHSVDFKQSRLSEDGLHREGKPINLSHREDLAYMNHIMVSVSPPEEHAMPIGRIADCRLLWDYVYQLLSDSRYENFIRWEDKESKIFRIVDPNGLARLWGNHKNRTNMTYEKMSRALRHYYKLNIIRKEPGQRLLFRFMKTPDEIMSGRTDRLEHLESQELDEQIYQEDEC
# In short: as §1
sequence,measurement,setting,value
CGCAAT,binding signal,SPIC,"1.01 fold enrichment (6-mer frequency, TF over GST control)"
same,binding signal,ETV2,"1.04 fold enrichment (6-mer frequency, TF over GST control)"
same,binding signal,ETV3,"1.01 fold enrichment (6-mer frequency, TF over GST control)"
CGCGCA,binding signal,EHF,"1.07 fold enrichment (6-mer frequency, TF over GST control)"
same,binding signal,SPIB,"1.04 fold enrichment (6-mer frequency, TF over GST control)"
same,binding signal,ELK3,"1.01 fold enrichment (6-mer frequency, TF over GST control)"
same,binding signal,SPIC,"1.01 fold enrichment (6-mer frequency, TF over GST control)"
same,binding signal,ELK4,"1.13 fold enrichment (6-mer frequency, TF over GST control)"
same,binding signal,ETV2,"1.02 fold enrichment (6-mer frequency, TF over GST control)"
AGGGAA,binding signal,ERG,"1.02 fold enrichment (6-mer frequency, TF over GST control)"
same,binding signal,EHF,"1.04 fold enrichment (6-mer frequency, TF over GST control)"
same,binding signal,SPI1,"1.39 fold enrichment (6-mer frequency, TF over GST control)"
same,binding signal,SPIB,"1 fold enrichment (6-mer frequency, TF over GST control)"
same,binding signal,SPIC,"1.01 fold enrichment (6-mer frequency, TF over GST control)"
same,binding signal,ELF3,"1.01 fold enrichment (6-mer frequency, TF over GST control)"
same,binding signal,ETV7,"1.06 fold enrichment (6-mer frequency, TF over GST control)"
same,binding signal,ELF5,"1.24 fold enrichment (6-mer frequency, TF over GST control)"
same,binding signal,ETV6,"1.03 fold enrichment (6-mer frequency, TF over GST control)"
